Test results: PubChem BioAssay AID1345085 (National Center for Advancing Translational Sciences (NCATS), 2018)
Results filed as inconclusive are left out. Values without a mark were called inactive. Calls of active or inactive are those of the source. Calls follow the shape of the dose curve; as a rule, active = well fitted cell-killing curve with a large enough effect; inconclusive = small, poorly fitted or top-dose-only effect, or effect the other way; inactive = no such curve, though single readings can be large or run the other way.

The compounds below were run on PA-1 (assay: Confirmatory qHTS for gynecologic anti-cancer compounds from libraries of approved drugs and bioactive compounds). Details: gynecologic cancer cell panel viability, ATPlite luminescence, 48 h; series mostly up to 57.6 µM; activity change, negative = viability loss: at the top concentration.
Method in brief: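 ATPlite luminescence read-out of cell viability; IC50 from 11-point 1:3 titrations, 57.5 uM to 0.977 nM, 48 h compound exposure at 37 C, 5% CO2. Cells seeded at 1,000/well 16 h before dosing.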
% is scaled to controls: 0 for no effect and ±100 for the full control effect; potency is read from the fitted curve at half-maximal effect.
Also: nearly all actives have a fitted effect of over 55% in size.

Row | SMILES | Potency | activity change, negative = viability loss
1 | Cc1sc2c(c1C)C(c1ccc(Cl)cc1)=NC(CC(=O)OC(C)(C)C)c1nnc(C)n1-2 (stereo not drawn) | 1.53 µM (active) | –
2 | CCOc1ccccc1-n1c(C(C)N2CCN(C(=O)COc3ccc(Cl)cc3)CC2)nc2ccccc2c1=O (stereo not drawn) | 13.7 µM (active) | –
3 | C[C@H]1CCC/C=C/C2C[C@H](O)C[C@H]2[C@H](O)/C=C/C(=O)O1 (stereo partly drawn) | 0.172 µM (active) | –
4 | C[C@]12CC[C@H]3[C@@H](CCC4=CC(=O)CC[C@@H]43)[C@@H]1CC[C@@H]2OC(=O)CCc1ccccc1 | – | -4.23%
5 | O=C(O)Cc1ccccc1 | – | 11.7%
6 | C=C(C)[C@H]1Cc2c(ccc3c2O[C@@H]2COc4cc(OC)c(OC)cc4[C@@H]2C3=O)O1 | 0.0273 µM (active) | –
7 | CCNC(=O)C[C@@H]1N=C(c2ccc(Cl)cc2)c2cc(OC)ccc2-n2c(C)nnc21 | 4.32 µM (active) | –
8 | C/C=C(/C)C(=O)O[C@H]1C(C)=C2[C@H]([C@@H]1OC(=O)CCCCCCC)[C@@](C)(OC(C)=O)C[C@H](OC(=O)CCC)[C@@]1(O)[C@H]2OC(=O)[C@@]1(C)O | 0.0485 µM (active) | –
